PubChem BioAssay AID1578 (Sanford-Burnham Center for Chemical Genomics, 2009)
Where “and” joins values, the source holds several entries; their conditions need not be identical. Identical values can stand only once. Among all 290,000 compounds or so, about 3,000 (1%) were called active. No stated cut-off is given here; in the data, active means inhibition mostly above about 36% (no sharp cut-off); inactive means mostly below about 34%. This excerpt belongs to a sample that is enriched for actives. More than one record can exist for a structure, and the calls need not agree.

experiment: inhibition of NOD1-driven NF-kB reporter – cell-based, luminescence, uHTS, primary screen (AID 1578); settings: NOD1-driven NF-kB luciferase reporter cells, at 4 µM, stronger effect = higher value;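 further: HEK-293T reporter cells stimulated with the NOD1 agonist gamma-tri-DAP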

Structure (SMILES) | inhibition
O=C(CNc1ccccc1)N/N=C/c1ccc([N+](=O)[O-])o1 | 35% (inactive)
Cc1cc(C)nc(NC2=NCC(=O)N2CCc2c[nH]c3ccccc23)n1 | -8.6% (inactive)
C=CCSc1nnc(N2C(=O)C(O)=C(C(=O)c3ccco3)C2c2ccccc2F)s1 (stereo unspecified) | -10.7% (inactive)
COc1cccc(CNC(=O)CCC2CCCN(C(=O)Cc3ccccc3F)C2)c1 (stereo unspecified) | -26.2% (inactive)
O=C(CSCc1ccccc1)NNc1c(F)c(F)cc(F)c1F | 34.4% (active)
Cc1ccc(S(=O)(=O)NNC(=O)c2ccc(O)cc2)cc1 | -14.1% (inactive)
CC1(C)Cc2nc(N)c(=O)sc2C1 | 5.3% (inactive)
COc1ccc(NC(=O)C(=O)NCCN2CCN(C(=O)c3ccc(C)cc3)CC2)cc1 | -23% (inactive)
CCOC(=O)/C(=N\Nc1ccccc1)S(=O)(=O)c1ccccc1 | 0.6% (inactive)
O=C(Nc1ccc(C(=O)N2CCOCC2)cc1)Nc1cccc(C(F)(F)F)c1 | 60% (active)
CCc1ccc(-n2cccc2/C=C2/C(=N)N3C(=NC2=O)SN=C3S(C)(=O)=O)cc1 | 1.2% (inactive)
CC(O)c1nc2ccccc2n1CC(=O)N1CCN(c2ccccc2)CC1 (stereo unspecified) | -27.8% (inactive)
Cc1cc(Cl)ccc1OCC(=O)NCCCCc1ccccc1 | -5.1% (inactive)
O=[N+]([O-])c1ccc(N=Nc2c(Cl)cc(O)cc2Cl)cc1 | 16.5% (inactive)
Cc1nonc1NC(=O)CSc1ccccn1 | 4% (inactive)
Cc1cc(=O)c2ccc(C(F)(F)F)cc2[nH]1 | -14.1% (inactive)
CCN(CC(=O)NCc1ccc(Cl)cc1)C(=O)/C=C/c1cccs1 | -23.9% (inactive)
N=C(N)N=Nc1c(O)[nH]c2ccc(Br)cc12 | -31.8% (inactive)
CN(Cc1ccccc1)c1ncnc2ccc(Br)cc12 | 10.2% (inactive)
COc1ccc(OC)c(S(=O)(=O)N/N=C\c2c[nH]c3ccccc23)c1 | 30.3% (inactive)
CCN(C(=O)c1c(-c2ccccc2Cl)noc1C)C1CCCCC1 | -10.1% (inactive)
COc1ccc(NC(=O)C(NC(=O)c2ccc(C)cc2)c2ccccc2)cc1 (stereo unspecified) | 62.7% (active)
O=C(c1ccco1)N(Cc1ccco1)Cc1cc2ccccc2[nH]c1=O | 5.8% (inactive)

Structure (SMILES) | inhibition
CCc1cccc2c(C(=O)COC(=O)c3cccc(S(=O)(=O)N(C)C4CCCCC4)c3)c[nH]c12 | 77.3% (active)
Cc1ccc(CN2C(=O)CSC2c2ccc(F)cc2)cc1 (stereo unspecified) | -22.3% (inactive)
O=C(CCC(=O)Nc1cc(C(F)(F)F)ccc1Cl)N/N=C\c1cc([N+](=O)[O-])ccc1O | 3% (inactive)
Cc1cc(/C=C2\NC(=S)NC2=O)c(C)n1-c1cccnc1 | -14.7% (inactive)
COc1ccc(OC/C(O)=C(\C#N)c2nc3ccccc3[nH]2)cc1 | -23.4% (inactive)
O=C(N/N=C/c1ccc(OC(=O)c2ccccc2Cl)cc1)c1ccccn1 | -55.2% (inactive)
CNC(=S)N/N=C/c1cc(Br)cc(Br)c1O | 73.9% (active)
OCCN1CCN(CC(O)COCCOc2ccc(Br)cc2)CC1 (stereo unspecified) | 62.2% (active)
COc1cc(/C=C/c2cc(C(F)(F)F)[nH]c(=O)n2)cc(OC)c1OC | 86.7% (active)
O=C(CCl)Nc1ccc(N2CCCCCC2)cc1 | 65.3% (active)
CCOC(=O)C1(CCc2ccccc2)CCN(Cc2ccc(C(=O)OC)cc2)CC1 | 13.7% (inactive)
Cc1ccc(C(=O)N(CC#N)CC#N)cc1C | -16.5% (inactive)
O=C(/C(N=Nc1cccc(C(F)(F)F)c1)=C(/O)c1cccs1)C(F)(F)F | 58.5% (active)
CN1CCN(S(=O)(=O)c2cccc(C(=O)N(c3ccccn3)C3CCCCC3)c2)CC1 | -0.4% (inactive)
COC(=O)c1ccccc1NC(=O)C(C)n1nc(C)c2c(C)n(-c3ccccc3)nc2c1=O (stereo unspecified) | 7.4% (inactive)
COc1ccc(NC(=O)NC2(C(=O)N3CCCCCC3)CCCCC2)cc1 | -9.8% (inactive)
CCC(=O)N1CCN(c2nc(C)nc3sc(C)c(C)c23)CC1 | 9.5% (inactive)
O=C(O)CSc1cccc2cccnc12 | 36% (inactive) and 65.2% (active)
CCCCCCn1ccc(=N)cc1 | 41.6% (inactive)
COc1ccccc1NS(=O)(=O)c1cc(NC(=O)c2cc(=O)[nH]c3ccccc23)ccc1N1CCOCC1 | 0.5% (inactive)
Cc1nc2c3cc(Cl)ccc3n(CCN3CCCCC3)c2s1 | -5.1% (inactive)
O=C(CCc1nc(-c2ccccc2)no1)NCc1ccco1 | 11% (inactive)
CC(=O)c1ccc(NCC2COc3ccccc3O2)c([N+](=O)[O-])c1 (stereo unspecified) | -11.7% (inactive)

Structure (SMILES) | inhibition
CC(=O)N/C(=C/c1ccccc1)C(=O)N1CCCCC1 | -19.2% (inactive)
O=C(NN=C1CCCC1)c1cc(Br)ccc1O | -58.6% (inactive)
N#C/C(=C(/O)c1cccc(F)c1)c1nc2ccccc2s1 | 3.7% (inactive)
O=C(Nc1ccccc1)Nc1cc([N+](=O)[O-])ccc1F | -17.9% (inactive)
CC1(C)Cc2ccccc2-c2nc3n(c(=O)c21)CCCS3 | 44.3% (active)
COc1ccc(CCNC(=O)c2ccc3ccccc3n2)cc1OC | -14.9% (inactive)
COc1ccc(C(=O)N(C)Cc2ccccc2)cc1Br | -39.1% (inactive)
COc1cc(SC)ccc1C(=O)Nc1cccc(C)n1 | -70% (inactive)
O=C(CCC1CCCCC1)Nc1nnc(C(F)(F)F)s1 | 77.4% (active)
Cc1[nH]n(-c2ccccc2)c(=O)c1/C=N/NC(=O)c1ccccc1F | -9.2% (inactive)
CC1=NN(c2ccccc2)C(=O)C1=C(C)C | -15.5% (inactive)
Cc1sc2nc(SCC(=O)N(C)Cc3ccccc3)n(-c3ccccc3)c(=O)c2c1C | 3.3% (inactive)
O=C(CSc1ccccc1)NC1=NCCS1 | -5.2% (inactive)
C/C(CS(=O)(=O)c1ccccc1)=N\O | -22.4% (inactive)
Cc1cc(Br)c(NC(=O)CCl)c(Br)c1 | 42.9% (inactive)
CCOc1ccc2nc(SCC(=O)Nc3ccc4c(c3)OCO4)sc2c1 | 67.3% (active)
COc1cc(SC)ccc1C(=O)Nc1ncc(C)s1 | 82.7% (active)
COc1cc(/C=C/C(=O)OCC(=O)Nc2cc(C)c(C)cc2[N+](=O)[O-])ccc1O | -8.4% (inactive)
CCN1C(=NCc2ccc(OC)cc2)N[C@@H](c2ccccc2)C(C(=O)OC)=C1C | -15.5% (inactive)
Cc1cccc(CC(=O)OCn2nnc3ccccc3c2=O)c1 | -15.8% (inactive)
Cc1ccc2c(c1)cc(CN(Cc1cccnc1)C(=O)NCc1ccccc1)c1nnnn12 | -2.2% (inactive)
Cc1oc2c(c(C)cc3oc(=O)c(CC(=O)N[C@@H](CC(C)C)C(=O)O)c(C)c32)c1C | -2.2% (inactive)
CC[n+]1ccccc1/C=C/c1ccc(N(C)C)cc1 | 40.5% (inactive)

Structure (SMILES) | inhibition
O=C(NCC1CCCO1)c1ccc(Oc2ccc([N+](=O)[O-])cc2)cc1 (stereo unspecified) | 42.4% (active)
O=C(COc1ccc(Br)cc1)NCCCn1ccnc1 | 62.4% (active)
CC(C)OC(=O)CC(=O)CSc1nc2c(cc1C#N)CCCCCC2 | -24.1% (inactive)
COc1ccc(C2CC(c3ccc4ccccc4c3OC(C)=O)=NN2C(C)=O)cc1 (stereo unspecified) | -2.5% (inactive)
CCCCCCNC(=O)CCc1nc2cccnc2n1Cc1ccc(OC)cc1 | -10.4% (inactive)
CCCC[C@@H]1CNC(=S)N1CCC12CC3CC(CC(C3)C1)C2 | -25.1% (inactive)
Cc1nnc(NC(=O)CN2CCN(Cc3ccccc3Cl)CC2)s1 | -8.9% (inactive)
CCCNC(=O)c1ccc(S(=O)(=O)c2ccc(OC)cc2)c([N+](=O)[O-])c1 | 63.9% (active)
CCc1ccc(N2CN=c3s/c(=C\c4ccccc4)c(=O)n3C2)cc1 | -13% (inactive)
COc1ccc(S(=O)(=O)N2CCc3ccccc32)cc1C(=O)OCC(=O)c1c(N)n(C)c(=O)n(C)c1=O | -11.1% (inactive)
O=C(CCCCCn1c(=S)[nH]c2ccc(N3CCOCC3)cc2c1=O)NCc1ccccc1 | 2.3% (inactive)
O=C(Nc1ccc(OCC(F)(F)C(F)F)cc1)c1ccncc1 | -18.2% (inactive)
CC(C)On1c(SCC(=O)N(C)C)nc2ccccc2c1=O | -1.8% (inactive)
O=c1c2ccccc2cnn1CCOc1ccccc1 | 67.1% (active)
Cc1ccc2c(c1)C1CN(C)CCC1N2C(=S)Nc1ccc(Cl)cc1Cl (stereo unspecified) | 13% (inactive)
COc1cccc(C=Nc2cccnc2)c1O | -7.3% (inactive)
CC(=O)c1cccc(NC(=O)Nc2ccc(C(=O)N3CCOCC3)cc2)c1 | 5.9% (inactive)
COc1cc(/C=N/NC(=O)c2sc(N)c(C#N)c2C)ccc1O | -14.2% (inactive)
CCN1CCS/C1=C\C=C\C1=[N+](CC)CCS1 | 53.8% (active)
CCOc1cc2c(cc1OC)C(c1cccc([N+](=O)[O-])c1)NCC2 (stereo unspecified) | -31.3% (inactive)
O=C(O)c1ccc(CNCc2cccc(Oc3ccccc3)c2)cc1 | -4.9% (inactive)
O=C(NC(=S)Nc1cccc2cccnc12)c1ccccc1 | -2.9% (inactive)
